Screens from PubChem.
The list is not random: actives were taken first. Their share in the collection is about 2.8%.
Integrin act MD = integrin-mediated muscular dystrophy alleviation activation | alpha7betagal myoblasts, beta-gal FDG fluorescence, 48 h | AID 624291 | Potency, µM (series often up to 38.3 µM), for inactives: top-dose activation, hits mostly activators | 0.064% of 350,000 active;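 further: potency means the concentration at half of the fitted maximal effect; 100% = response of the positive control SU9516; nearly all actives have a fitted effect of over 60% in size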
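Alpha7betagal+/- myoblasts (passage 13) were plated 16-24 hr, then exposed to compounds (1:260 dilution of DMSO stock) for 48 hours at 37C. After MPER lysis, β-galactosidase reporter activity was read as FDG fluorescence (ex 480/em 540) after 30 minutes.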
MBNL1-CUG inh = inhibitors of human MBNL1 binding to CUG repeat RNA. Q9NR56. TR-FRET MBNL1-His/biotin-(CUG)12 binding, 665/545 ratio. Potency, µM (doses to about 57.5 µM), for inactives: top-dose activity change, negative = inhibition, most hits filed as inhibitors. 0.036% of 280,000 active; active means well fitted inhibition curve with a large enough effect in the signal ratio, with a control signal flat, not every such curve was filed as active; inconclusive means small, poorly fitted or top-dose-only effect, or effect the other way, or a change in a side signal; inactive means no such curve, though single readings can be large or run the other way; the % refers to the signal ratio; further: potency means the concentration at half of the fitted maximal effect; on the % scale 0 is the no-effect control and ±100 the full control effect
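Compound titration spanned 92 nM–58 uM against the MBNL1-His/biotin-(CUG)12 complex. After 60 min at room temperature with 5 nM streptavidin-XL665 and 0.055 ng/ul terbium anti-His, ratiometric 665/545 nm emission (Ex 340 nm) normalized to controls.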
DRD3 agonist = activates the human D3 dopamine receptor | AID 652048 | D3R DiscoveRx beta-arrestin cells, luminescence, 90 min | 0.58% of 410,000 active | max activation, % | P35462; in the data active means max activation above about 30%; further: 0% is about no effect
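Agonist-mode cell screen: cells plated at 1500/well and incubated overnight at 37 °C, then exposed to library compounds for 90 min at 37 °C. Detection reagent was added for 30–60 min at room temperature, and luminescence was read.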
PTHR1 ag = PTHR1 (human) receptor agonism; Q03431; HEK293 GP2 PTHR1 cells, GloSensor cAMP luminescence, 1 h; Potency, µM (doses to about 115 µM), inactives show at the top dose activation, usual class: activators; 0.075% of 410,000 active; further: potency means the concentration at half of the fitted maximal effect; nearly all actives have a fitted effect of over 55% in size
Target sequence (Q03431 whole entry, looked up): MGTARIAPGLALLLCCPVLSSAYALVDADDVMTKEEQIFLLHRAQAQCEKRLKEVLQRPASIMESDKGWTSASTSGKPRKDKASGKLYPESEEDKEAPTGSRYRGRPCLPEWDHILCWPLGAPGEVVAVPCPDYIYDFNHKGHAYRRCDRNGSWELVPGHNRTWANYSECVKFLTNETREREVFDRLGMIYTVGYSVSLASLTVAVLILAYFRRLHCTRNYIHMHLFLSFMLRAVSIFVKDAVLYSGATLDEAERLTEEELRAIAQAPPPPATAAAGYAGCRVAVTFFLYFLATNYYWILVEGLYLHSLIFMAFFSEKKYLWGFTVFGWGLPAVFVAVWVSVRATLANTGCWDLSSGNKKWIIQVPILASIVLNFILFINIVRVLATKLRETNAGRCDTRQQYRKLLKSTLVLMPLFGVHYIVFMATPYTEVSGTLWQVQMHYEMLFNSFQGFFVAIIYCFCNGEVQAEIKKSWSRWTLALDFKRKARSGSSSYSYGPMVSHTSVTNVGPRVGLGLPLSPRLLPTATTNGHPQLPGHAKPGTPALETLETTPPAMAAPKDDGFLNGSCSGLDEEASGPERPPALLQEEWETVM
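HEK-293-derived GP2 cells expressing PTHR1 and a GloSensor cAMP reporter, 3,000/well, plated overnight, given luciferin plus IBMX (each 0.5 mM as added) for 1 h at 37 °C, then compound for 1 h at 37 °C. Luminescence was read after 15 min at room temperature.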
D3 antag = antagonists of human D3 dopamine receptor. 2.5% of 360,000 active. P35462. max response, negative = inhibition, %. AID 652054. D3R cells, DiscoveRx beta-arrestin luminescence, antagonist mode; hits give low values; in the data active means max response below about -50%; inconclusive means no clear call, values can overlap the other calls; further: on the % scale 0 is the no-effect control and ±100 the full control effect
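Cells expressing the human receptor were seeded at 1500 cells/well, incubated overnight at 37 degrees C in 5% CO2, then exposed to library compounds with dopamine controls for 90 minutes at 37 degrees C before luminescent detection.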
CBFb-RUNX1 inh = inhibitors of human CBF-beta and RUNX1 interaction; 230,000 tested, under 10 active; Potency, µM (titrated, usually from 59.8 µM), without a hit: at the highest dose activity, negative = inhibition, usual class: inhibitors; Q01196+Q13951; AID 1477; AlphaScreen CBFb-His/RUNX1-biotin binding, biochemical; further: % of control where 0% means no effect
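Bead-based AlphaScreen assay; binding partners His-tagged CBF-beta and biotinylated RUNX1 at 30 nM each. Compound exposure 15 min after a 20-min protein preincubation; bead step 90 min; all steps at room temperature.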
Starred values were filed as active, the others as inactive; i = inactive; ? = inconclusive; . = no result shown; [ ] = another dose, or the depositor's remark. Unless noted, the call rests on the fitted dose curve; in most records, active means well fitted curve in the direction sought with a large enough effect; inconclusive means small, poorly fitted or top-dose-only effect, or another doubt; inactive means no such curve, though single readings can be large; an effect the other way counts as inactive or inconclusive.

SMILES	Integrin act MD	MBNL1-CUG inh	DRD3 agonist	PTHR1 ag	D3 antag	CBFb-RUNX1 inh
CCOc1cccc(OCCCCN2CCCCC2)c1	5%	-8%	-13	i	-66*	-1%
COc1cc([N+](=O)[O-])ccc1NC(=O)CN(C)C	-12%	33%	2	i	-14	-5%
CCc1nc2ccccc2c(C(=O)OCC(=O)Nc2cccc(S(=O)(=O)NC3=NCCCCC3)c2)c1C	-12%	4%	45*	-31%	92	-7%
C=N[C@@H](C(=O)N[C@@H]1C(=O)N2[C@@H]1SC(C)(C)[C@@H]2C(=O)O)c1ccccc1	.	.	-6	.	.	.
CN(C)CCCN(C(=O)CCSc1ccccc1)c1nc2cc3c(cc2s1)OCO3	-72%	-18%	-35	-4%	-50*	7%
CN(Cc1nc2ccccc2c(=O)[nH]1)C(=O)c1cc(C2CC2)nn1-c1ccccc1	32%	.	2	-19%	-60*	.
Cc1sc2ncnc(N3CCC(C(=O)NNC(=O)COc4ccccc4Cl)CC3)c2c1C	21%	.	30*	-37%	48	.
NS(=O)(=O)c1ccc(-c2ccc(/C=C3\NC(=S)NC3=O)o2)cc1	17%	?	43*	9%	2	.
C=CCc1ccccc1OCC(O)CN1CCN(c2ccccc2F)CC1 (stereo not drawn)	0%	-5%	28	-9%	?	5%
COc1cc(Cl)c(C)cc1NC(=O)c1cc(S(=O)(=O)N(C)C)ccc1N1CCCC1	5%	-2%	2	i	5	-6%
Cc1nc2c(o1)CCc1ccccc1C2N1CCN(C)CC1 (stereo not drawn)	-10%	4%	-13	-15%[57.5 µM]	-54*	6%
COc1ccc(/C=N/OC(=O)c2ccc(Cl)cc2)c(Cl)c1OC	-22%	2%	-1	-19%	-3	4%
CN(C)[C@@H](CO)c1nnc([C@H](Cc2ccc(O)cc2)NC(=O)C2CCNCC2)o1	-19%	7%	0	i	7	13%
NC(=O)NC(Cc1ccccc1)C(=O)N1CCN(S(=O)(=O)c2ccc(Cl)cc2)CC1 (stereo not drawn)	21%	.	-6	-9%	-68*	.
Cc1ccccc1C(=O)NC1(C(F)(F)F)C(=O)Nc2c1c(=O)[nH]c(=O)n2CCc1ccccc1 (stereo not drawn)	.	.	-8	-18%	.	.
O=C1C=CC(=O)N1c1ccc2c(c1)Cc1cc(F)ccc1-2	2%	.	5	-17%	-8	.
CC(C)(C)c1cc(-c2nc(N)nc(N)n2)c(O)c(C(C)(C)C)c1	-47%	.	48*	-22%	0	.
CCCNC(=O)c1cc(C2CCCCN2S(=O)(=O)c2ccc(OC)cc2)on1 (stereo not drawn)	.	.	0	i	11	.
CC(C)CC1C(C#N)=C(N)OC2=C1C(=O)CC(c1ccccc1)C2 (stereo not drawn)	4%	-5%	-16	-33%	-63*	-1%
Oc1c(Br)cc(Br)cc1/C=N/Nc1ccc(Cl)nn1	6%	-8%	-17	-1%	-68*	.
CC(=O)NS(=O)(=O)c1ccc(NC(=S)NC(=O)c2ccco2)cc1	-3%	-2%	-8	i	-110*	-2%
CCOC(=O)c1oc2ccc(S(=O)(=O)Nc3ccc4c(c3)n(C)c(=O)n4C)cc2c1C	-63%	2%	32*	-21%[57.5 µM]	9	3%
O=C(O)c1ccc(S(=O)(=O)N2CCC(n3nnc4cc(C(F)(F)F)ccc43)CC2)cc1	13%	0%	11	i	-11	.
Cc1ccccc1NC(=S)NCC(c1cccnc1)N(C)C (stereo not drawn)	-13%	-6%	2	-4%	1	-11%
CCN(CC)CCNC(=O)c1ccc(Sc2ccc(Cl)cc2)c(NC(C)=O)c1	-54%	12%	-16	i	-77*	2%
SMILES	Integrin act MD	MBNL1-CUG inh	DRD3 agonist	PTHR1 ag	D3 antag	CBFb-RUNX1 inh
CN(C)CCCNC(=O)N1c2ccccc2C=Cc2ccccc21	-27%	1%	-9	-12%	-52*	.
COc1ccccc1CNC(=O)CN1C(=O)CSc2ccc(S(=O)(=O)N(C)C)cc21	.	.	-5	0%	.	.
O=S(N1CCCCC1)C12CC3CC(CC(C3)C1)C2 (stereo not drawn)	8%	0%	4	i	5	11%
Cc1ccc(S(=O)(=O)N2CCCCC2)cc1NC(=O)Cn1ncc(Cl)c(Cl)c1=O	-73%	.	-20	-97%	-64*	.
Cc1cccc(N2CCN(C(=O)Cn3ncc4c3-c3cc(C)ccc3OC4)CC2C)c1 (stereo not drawn)	.	.	32*	-20%	.	.
COc1ccc(Cl)cc1NC(=O)CCCn1c(C)c2cnn(-c3ccccc3)c(=O)c2c1C	.	.	42*	-28%	.	.
